Screening results deposited in PubChem BioAssay by Broad Institute.
The full list was thinned out, with hits kept by preference.
IDE exosite FP – insulin-degrading enzyme (human) exo-site inhibition; z-score at 20 µM; P14735; purified IDE, FL-6b probe fluorescence polarization; active compounds read low; AID 1259349; hit rate 6.3% among 17,000;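 active means z-score of -3 or lower, meaning strong loss of probe binding signal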;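 further: His-tagged human IDE residues 42-1019 made in E. coli with 30 nM FL-6b probe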
Target sequence (P14735 42-1019 limits assumed): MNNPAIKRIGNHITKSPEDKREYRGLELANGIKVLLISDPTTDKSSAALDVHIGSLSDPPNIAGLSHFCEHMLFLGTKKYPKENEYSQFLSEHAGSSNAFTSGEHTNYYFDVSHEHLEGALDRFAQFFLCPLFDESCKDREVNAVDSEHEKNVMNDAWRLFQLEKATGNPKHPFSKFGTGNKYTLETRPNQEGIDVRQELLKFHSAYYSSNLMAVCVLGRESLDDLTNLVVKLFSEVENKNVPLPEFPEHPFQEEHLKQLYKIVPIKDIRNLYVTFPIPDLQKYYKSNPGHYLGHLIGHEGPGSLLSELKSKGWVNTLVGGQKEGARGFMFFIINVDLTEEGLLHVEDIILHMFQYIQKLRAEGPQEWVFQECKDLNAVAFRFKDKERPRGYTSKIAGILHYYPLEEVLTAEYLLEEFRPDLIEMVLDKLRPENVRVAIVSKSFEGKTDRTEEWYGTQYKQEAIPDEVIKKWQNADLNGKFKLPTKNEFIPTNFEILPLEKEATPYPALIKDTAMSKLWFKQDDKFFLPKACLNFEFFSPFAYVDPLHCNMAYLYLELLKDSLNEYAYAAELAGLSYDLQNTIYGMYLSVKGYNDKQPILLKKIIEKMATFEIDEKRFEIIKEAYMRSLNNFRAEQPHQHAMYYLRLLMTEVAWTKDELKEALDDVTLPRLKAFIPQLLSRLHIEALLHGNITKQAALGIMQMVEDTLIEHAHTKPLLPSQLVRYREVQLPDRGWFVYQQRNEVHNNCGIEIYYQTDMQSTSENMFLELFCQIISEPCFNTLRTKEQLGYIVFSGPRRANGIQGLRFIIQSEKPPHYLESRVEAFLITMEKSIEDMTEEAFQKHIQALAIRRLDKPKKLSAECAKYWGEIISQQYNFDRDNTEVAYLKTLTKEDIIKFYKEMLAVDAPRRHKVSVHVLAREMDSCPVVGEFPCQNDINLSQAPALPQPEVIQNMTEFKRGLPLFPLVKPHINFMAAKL
Each line names hits and unclear results; the compound was inactive in the other large screens.

COc1ccc(-c2ccc([C@@H]3[C@@H](CO)N4CCCCN(CC5CCOCC5)C[C@H]34)cc2)cc1	none
O=C(CN1CCOCC1)N1CCCCN2[C@@H](CO)[C@@H](c3ccc(/C=C/c4ccccc4)cc3)[C@@H]2C1	IDE exosite FP -10
CC=Cc1ccc2n(c1=O)C[C@@H]1[C@@H](CO)[C@H](C(=O)N3CCOCC3)N(Cc3ccccc3)[C@H]21 (mixture of isomers)	none
CCC(=O)N1[C@@H]2c3ccc(-c4ccc(F)cc4)c(=O)n3C[C@@H]2[C@@H](CO)[C@@H]1C(=O)N(C)C	none
COc1ccc(-c2ccc([C@H]3[C@@H](CO)N4C(=O)CNC[C@H]34)cc2)cc1	IDE exosite FP -3.2
CC(C)(O)C#Cc1ccc([C@H]2[C@@H](CO)N3CCCCN(C(=O)c4ccncc4)C[C@@H]23)cc1	none
COc1ccc2c3c([nH]c2c1)[C@H](CO)N(C(=O)Nc1ccc(F)cc1)CC31CN(Cc2cc(-c3ccccc3)on2)C1	none
CCN(C[C@H]1N[C@@H](CO)[C@@H]1c1ccc(C2=CCCC2)cc1)C(=O)c1ccncc1	none
Cc1cccc(-c2ccc([C@@H]3[C@@H](CO)N4C(=O)CN(C(=O)c5cccnc5)C[C@@H]34)cc2)c1	IDE exosite FP -13.1
Cc1cccc(-c2ccc([C@@H]3[C@@H]4CN(C(=O)CN(C)C)C[C@H]3N4)cc2)c1	none
O=C(Cc1ccccn1)N1CC(=O)N2[C@H](CO)[C@@H](c3ccc(-c4ccccc4)cc3)[C@H]2C1	none
COc1cccc(-c2ccc([C@H]3[C@H](CO)N4CCCCN(CC5CC5)C[C@@H]34)cc2)c1	none
OC[C@@H]1[C@H](c2ccc(C#Cc3ccccc3)cc2)[C@@H]2CN(CC3CCOCC3)CCCCN12	IDE exosite FP -3.9
O=C(Nc1ccc(F)cc1)N1CC(=O)N2[C@H](CO)[C@@H](c3ccc(-c4cccc(F)c4)cc3)[C@@H]2C1	none
COCC(=O)N1CC2(CCN(C(=O)c3cccnc3)CC2)c2c([nH]c3cc(OC)ccc23)[C@H]1CO	none
CCCNC(=O)N1CC2(CCN(C(=O)Cc3cccnc3)CC2)c2c([nH]c3cc(OC)ccc23)[C@H]1CO	none
C/C=C/c1ccc([C@H]2[C@@H](CO)N3CCCCN(C(=O)NC4CCCC4)C[C@H]23)cc1	none
Cc1cccc(-c2ccc([C@@H]3[C@H]4CN(C(=O)CN5CCOCC5)CC(=O)N4[C@H]3CO)cc2)c1	IDE exosite FP -15
COc1ccc(-c2cn(CC[C@H]3CC[C@H](NC(=O)c4cnccn4)[C@H](CO)O3)nn2)cc1	none
O=C(c1cccc(F)c1)N1CC(=O)N2[C@H](CO)[C@@H](c3ccc(-c4ccccc4)cc3)[C@@H]2C1	none
COc1ccc2c3c([nH]c2c1)[C@H](CO)N(Cc1ccc(Cl)cc1)CC31CN(S(C)(=O)=O)C1	none
O=C(c1cnccn1)N1CC(=O)N2[C@H](C1)[C@@H](c1ccc(/C=C/c3ccccc3)cc1)[C@@H]2CO	none
CCCNC(=O)N1CC(=O)N2[C@@H](CO)[C@H](c3ccc(C#Cc4ccc(F)cc4)cc3)[C@@H]2C1	none
CC(C)CC#Cc1ccc([C@@H]2[C@@H](CO)N3C(=O)CN(S(C)(=O)=O)C[C@H]23)cc1	none
COc1ccc2c3c([nH]c2c1)[C@@H](CO)N(C(=O)Nc1ccc(F)cc1)CC31CCN(C(=O)Cc2ccncc2)CC1	none
O=C(C1CC1)N1CC(=O)N2[C@H](CO)[C@H](c3ccc(C#CC4CCCC4)cc3)[C@H]2C1	none
CCC(=O)N1CCCCN2[C@H](CO)[C@@H](c3ccc(C#Cc4ccccc4)cc3)[C@H]2C1	IDE exosite FP -3.9
O=C1CN(S(=O)(=O)Cc2ccccc2)C[C@H]2[C@H](c3ccc(C#Cc4ccc(F)cc4)cc3)[C@@H](CO)N12	none
COc1ccc(-c2ccc([C@@H]3[C@@H](CO)N4C(=O)CN(C(=O)c5ccc6c(c5)OCO6)C[C@H]34)cc2)cc1	none
O=C(C[C@H]1CC[C@H]2NC[C@H](O)COC[C@@H]2O1)Nc1nccs1	none
CC(C)CC#Cc1ccc([C@H]2[C@@H](CO)N3C(=O)CN(C(=O)CN4CCOCC4)C[C@@H]23)cc1	none
OC[C@@H]1[C@@H](c2ccc(-c3cccnc3)cc2)[C@H]2CN(CC3CC3)CCCCN12	none
Cc1ccccc1-c1ccc([C@@H]2[C@@H](CO)N3CCCCN(S(C)(=O)=O)C[C@H]23)cc1	none
C/C=C/c1ccc([C@H]2[C@H](CO)N3C(=O)CN(Cc4ccc(C)cc4)C[C@@H]23)cc1	IDE exosite FP -5
CCC(=O)N1CCCCN2[C@H](C1)[C@H](c1ccc(C#Cc3ccccc3)cc1)[C@@H]2CO	IDE exosite FP -4.6
O=C(C1CCC1)N1CC(=O)N2[C@H](CO)[C@@H](c3ccc(C#Cc4cccc(F)c4)cc3)[C@@H]2C1	IDE exosite FP -4.4
C[C@H](NC(=O)C[C@@H]1C[C@@H]2c3cc(NS(=O)(=O)c4ccc(F)cc4)ccc3O[C@@H]2[C@H](CO)O1)c1ccccc1	none
CO[C@H]1CN(C)C(=O)c2ccc(NC(=O)Nc3cc(F)ccc3F)cc2OC[C@H](C)N(C(=O)c2ccccn2)C[C@@H]1C	none
CN(C)C(=O)c1ccc(-c2ccc([C@@H]3[C@H](CO)N4C(=O)CN(C(=O)C5CCCCC5)C[C@@H]34)cc2)cc1	none
COc1ccc2c3c([nH]c2c1)[C@H](CO)N(C(=O)CN1CCOCC1)CC31CCN(CC2CCCC2)CC1	none
CCC(=O)N1CCCCN2[C@H](CO)[C@H](c3ccc(C#Cc4ccccc4)cc3)[C@@H]2C1	IDE exosite FP -8.8
C/C=C/c1ccc([C@@H]2[C@H]3CN(Cc4ccc(C)cc4)CC(=O)N3[C@H]2CO)cc1	none
COCC(=O)N1CCCCN2[C@H](CO)[C@@H](c3ccc(-c4ccc(OC)cc4)cc3)[C@H]2C1	none
O=C(C1CCOCC1)N1CC(=O)N2[C@H](CO)[C@@H](c3ccc(/C=C/c4ccccc4)cc3)[C@H]2C1	none
COc1ccccc1-c1ccccc1[C@H]1[C@@H](CO)N(C(=O)C2CC2)[C@H]1C#N	none
CC(=O)N1CCCCN2[C@@H](CO)[C@@H](c3ccc(-c4cccc(C)c4)cc3)[C@@H]2C1	none
COc1ccc(-c2ccc(C3[C@H]4CNC[C@@H]3N4S(=O)(=O)c3cn(C)cn3)cc2)cc1 (some centres undefined)	none
Cc1ccc(-c2ccc([C@@H]3[C@@H](CO)N4CCCCN(Cc5cncnc5)C[C@@H]34)cc2)cc1	none
COc1cccc(-c2ccc([C@@H]3[C@@H](CO)N4C(=O)CN(C(=O)NC(C)C)C[C@@H]34)cc2)c1	IDE exosite FP -14
N#C[C@@H]1[C@@H](c2ccccc2C2=CCCC2)[C@H](CO)N1C(=O)C1CCC1	none
COc1cccc(C#Cc2ccc([C@H]3[C@@H](CO)N4C(=O)CN(S(=O)(=O)c5ccccc5C)C[C@@H]34)cc2)c1	none
O=C(CN1CCOCC1)N1CC(=O)N2[C@@H](CO)[C@H](c3ccc(-c4cccc(F)c4)cc3)[C@@H]2C1	none
CN(C)CC(=O)N1CC2(C1)[C@@H](c1ccccc1)[C@@H](CO)N2S(C)(=O)=O	none
COc1ccc(-c2ccc([C@H]3[C@@H](CO)N(C(=O)C4CCC4)[C@H]3C#N)cc2)cc1	none
COc1ccc(C#Cc2ccc([C@@H]3[C@H]4CN(C(=O)c5ccc(F)cc5)CC(=O)N4[C@H]3CO)cc2)cc1	none
CN1CCN(C(=O)C[C@@H]2CC[C@@H]3[C@H](COC[C@@H](O)CN3C(=O)c3ccccc3F)O2)CC1	none
COc1ccc(-c2ccc([C@H]3[C@@H](CO)N4C(=O)CN(C(=O)c5cccnc5)C[C@H]34)cc2)cc1	IDE exosite FP -4.9
C[C@@H]1CN([C@H](C)CO)C(=O)c2cc(N(C)C)ccc2O[C@@H](C)CCCCO[C@H]1CN(C)S(=O)(=O)c1ccc(F)cc1	none
